L3MBTL1 block: qHTS Assay for the Inhibitors of L3MBTL1. AID 485360, 2010. Potency, µM (top dose mostly 57.1 µM), without a hit: at the highest dose activity, negative = inhibition, most hits filed as inhibitors. Lethal(3)malignant brain tumor-like protein 1 (Homo sapiens), Q9Y468. 230,000 tested, 0.66% active. AlphaScreen L3MBTL1–H3K9me1 peptide binding; further: on the % scale 0 is the no-effect control and ±100 the full control effect; nearly all actives have a fitted effect of over 60% in size
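L3MBTL1 50 nM + b-AHA-H3(1-15)K9me1 75 nM, 30 min RT; compound added, 30 min RT; streptavidin donor/Ni-chelate acceptor beads 10 ug/mL each final, 30 min RT dark; AlphaScreen read.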
JMJD2A Tudor: qHTS Assay for Inhibitors of JMJD2A-Tudor Domain; Lysine-specific demethylase 4A (Homo sapiens), O75164; AlphaScreen JMJD2A-Tudor / H3K4me3 peptide binding; Potency, µM (titrated, usually from 114 µM), for the others: at the highest dose activity change, negative = inhibition, hits mostly inhibitors; 390,000 tested, 4.4% active; AID 504339, 2011; further: on the % scale 0 is the no-effect control and ±100 the full control effect; nearly all actives have a fitted effect of over 50% in size
BAZ2B inh: qHTS Assay for Inhibitors of BAZ2B | AlphaScreen BAZ2B-H3K14Ac peptide displacement | Potency, µM (series often up to 114 µM), for inactives: at the highest dose activity change, negative = inhibition, most hits filed as inhibitors | AID 504333, 2011 | Bromodomain adjacent to zinc finger domain protein 2B (Homo sapiens), Q9UIF8 | 360,000 tested, 4.4% active; further: on the % scale 0 is the no-effect control and ±100 the full control effect; nearly all actives have a fitted effect of over 60% in size
Target sequence (Q9UIF8 whole entry, looked up, the tested form may be a part): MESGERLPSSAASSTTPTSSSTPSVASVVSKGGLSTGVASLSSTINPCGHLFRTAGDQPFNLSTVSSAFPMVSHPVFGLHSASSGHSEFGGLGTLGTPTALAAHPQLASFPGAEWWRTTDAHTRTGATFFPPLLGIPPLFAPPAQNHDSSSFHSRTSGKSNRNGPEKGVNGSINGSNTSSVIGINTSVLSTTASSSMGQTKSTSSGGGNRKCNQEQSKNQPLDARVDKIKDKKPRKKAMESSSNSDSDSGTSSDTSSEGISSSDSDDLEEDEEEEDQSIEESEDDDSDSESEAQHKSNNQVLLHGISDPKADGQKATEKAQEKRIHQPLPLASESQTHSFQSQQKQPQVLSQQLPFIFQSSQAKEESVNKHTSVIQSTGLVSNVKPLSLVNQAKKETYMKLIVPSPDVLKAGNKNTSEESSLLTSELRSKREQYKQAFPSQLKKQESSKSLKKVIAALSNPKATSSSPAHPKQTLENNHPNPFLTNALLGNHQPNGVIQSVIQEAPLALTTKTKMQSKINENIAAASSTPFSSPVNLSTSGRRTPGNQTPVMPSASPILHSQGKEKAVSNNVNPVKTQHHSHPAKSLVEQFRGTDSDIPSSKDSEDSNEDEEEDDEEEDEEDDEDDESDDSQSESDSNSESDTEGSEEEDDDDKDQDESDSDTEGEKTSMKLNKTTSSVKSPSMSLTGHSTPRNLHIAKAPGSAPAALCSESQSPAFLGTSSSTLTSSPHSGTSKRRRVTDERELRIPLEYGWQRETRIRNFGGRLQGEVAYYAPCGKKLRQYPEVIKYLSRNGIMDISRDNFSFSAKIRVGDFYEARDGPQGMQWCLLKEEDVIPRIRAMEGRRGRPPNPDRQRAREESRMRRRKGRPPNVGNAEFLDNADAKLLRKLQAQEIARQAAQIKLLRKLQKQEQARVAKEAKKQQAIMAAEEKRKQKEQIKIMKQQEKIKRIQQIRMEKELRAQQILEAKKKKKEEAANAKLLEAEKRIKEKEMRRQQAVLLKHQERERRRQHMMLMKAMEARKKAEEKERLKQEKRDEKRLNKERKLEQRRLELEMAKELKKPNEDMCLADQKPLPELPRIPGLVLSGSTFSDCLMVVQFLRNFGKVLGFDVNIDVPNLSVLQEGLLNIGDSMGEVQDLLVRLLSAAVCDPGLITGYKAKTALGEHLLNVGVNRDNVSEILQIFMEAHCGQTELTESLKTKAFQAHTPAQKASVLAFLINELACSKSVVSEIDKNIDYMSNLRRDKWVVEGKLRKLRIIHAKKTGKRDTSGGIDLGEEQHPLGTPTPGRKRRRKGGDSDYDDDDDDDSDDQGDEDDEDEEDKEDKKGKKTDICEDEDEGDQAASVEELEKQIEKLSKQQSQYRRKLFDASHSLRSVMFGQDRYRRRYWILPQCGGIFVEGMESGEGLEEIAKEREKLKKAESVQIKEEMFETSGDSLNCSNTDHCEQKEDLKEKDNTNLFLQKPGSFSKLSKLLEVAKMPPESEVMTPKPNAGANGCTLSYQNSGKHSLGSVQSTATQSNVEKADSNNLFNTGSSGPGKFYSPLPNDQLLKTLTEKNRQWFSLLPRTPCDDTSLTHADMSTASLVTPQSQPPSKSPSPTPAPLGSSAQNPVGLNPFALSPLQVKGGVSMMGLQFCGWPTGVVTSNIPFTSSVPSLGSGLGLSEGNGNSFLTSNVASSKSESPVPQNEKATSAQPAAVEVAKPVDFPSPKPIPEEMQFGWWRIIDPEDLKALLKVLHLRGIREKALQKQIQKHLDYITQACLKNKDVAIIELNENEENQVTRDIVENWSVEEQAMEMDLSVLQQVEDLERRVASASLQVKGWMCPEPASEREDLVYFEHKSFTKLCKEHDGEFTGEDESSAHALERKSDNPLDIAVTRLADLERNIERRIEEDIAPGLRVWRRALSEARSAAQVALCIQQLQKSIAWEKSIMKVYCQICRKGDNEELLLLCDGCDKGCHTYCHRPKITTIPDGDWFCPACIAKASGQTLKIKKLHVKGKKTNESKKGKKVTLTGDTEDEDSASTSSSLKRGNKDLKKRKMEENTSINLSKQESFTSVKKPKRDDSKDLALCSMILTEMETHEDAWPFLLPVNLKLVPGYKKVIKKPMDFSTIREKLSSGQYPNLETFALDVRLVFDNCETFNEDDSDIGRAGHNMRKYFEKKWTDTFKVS
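Compounds, titrated to a top concentration of 110 uM, were incubated 30 min at room temperature with preformed BAZ2B/acetyl-K14 H3 peptide complex (50 nM each). Proximity signal was measured by AlphaScreen after 20 min with beads.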
HP1b chromo inh: HTS for Inhibitors of HP1-beta Chromodomain Interactions with Methylated Histone Tails; Chromobox protein homolog 1 (Homo sapiens), P83916; AlphaScreen HP1-beta / biotin-H3K9me3 peptide binding; Potency, µM (top dose mostly 114 µM), for the others: at the highest dose activity change, negative = inhibition, most hits filed as inhibitors; 390,000 tested, 0.56% active; further: nearly all actives have a fitted effect of over 70% in size
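HP1-beta protein (50 nM final) preincubated 30 min at room temperature with biotinylated H3(1-18)K9me3 peptide (50 nM) in PBS pH 7.4, 0.01% Tween-20, then compound added for 30 min. AlphaScreen streptavidin donor/nickel chelate acceptor beads (10 ug/mL final), 30 min dark, luminescence read.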
G9a block: qHTS Assay for Inhibitors of Histone Lysine Methyltransferase G9a. Histone-lysine N-methyltransferase EHMT2 (Homo sapiens), Q96KQ7. G9a H3K9 monomethylation, AlphaScreen, 2 h. Potency, µM (doses to about 102 µM), for the others: top-dose activity, negative = inhibition, most hits filed as inhibitors. 350,000 tested, 8.8% active; further: on the % scale 0 is the no-effect control and ±100 the full control effect; nearly all actives have a fitted effect of over 75% in size
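Using a bead-based AlphaScreen, monomethylated H3K9 product from 2 h room-temperature reactions (G9a 20 nM, peptide 500 nM, SAM 20 uM) was detected with 0.5 ug/mL rabbit anti-H3K9me1 antibody.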
The depositor's hits bear a star; [ ] = dose if it differs, or a comment. Sampled rows, rich in hits. Any-hit rate of the full collection: about 11%. The call rests on the fitted dose curve; in most records, active means well fitted inhibition curve with a large enough effect; inconclusive means small, poorly fitted or top-dose-only effect; inactive means no such curve, though single readings can be large or run the other way. Potency means the concentration at half of the fitted maximal effect.

What do the screens show for `NN1C(=O)NC(c2ccccc2)(c2ccccc2)C1=O`?
JMJD2A Tudor: 25.1µM*; BAZ2B inh: -5.1%; HP1b chromo inh: 29.2%; G9a block: 8.1%[59 µM]

Results for CC1CC2=C(NC(=S)NC2c2cccc(F)c2)/C(=C/c2cccc(F)c2)C1 (stereo unspecified) ?
L3MBTL1 block: -28.4%; JMJD2A Tudor: inconclusive; BAZ2B inh: inconclusive; HP1b chromo inh: inconclusive; G9a block: 31.6µM*

What do the screens show for `Cc1ccccc1OCCn1c(-c2ccc(Cl)cc2)nc2ccccc2c1=O`?
JMJD2A Tudor: 6.2%; BAZ2B inh: -4.4%; HP1b chromo inh: 60.8%; G9a block: inconclusive

Results for CN(C)c1ccc(C(=S)N2CCCCC2)cc1 ?
L3MBTL1 block: -13.4%; JMJD2A Tudor: -35.2%; BAZ2B inh: -38.6%; HP1b chromo inh: -21.0%; G9a block: inconclusive

How did O=C(NCc1ccccc1Cl)c1ccc(NC(=O)N2CCSc3ccccc32)cc1 do in these assays?
JMJD2A Tudor: -14.1%; BAZ2B inh: -2.6%; HP1b chromo inh: 19.4%; G9a block: 11.5%[59 µM]

How did O=C(NCc1ccco1)C1CCN(c2nc3ccccc3n2Cc2ccc(F)cc2)CC1 do in these assays?
JMJD2A Tudor: inconclusive; BAZ2B inh: inconclusive; HP1b chromo inh: -6.4%; G9a block: 79.4µM*

What do the screens show for `CCC(Nc1ccc(-c2nc(-c3ccco3)no2)cc1[N+](=O)[O-])c1ccccc1` (stereo unspecified)?
JMJD2A Tudor: -21.9%; BAZ2B inh: -7.3%; HP1b chromo inh: 44.4%; G9a block: -29.6%[59 µM]

What do the screens show for `COc1cc(SC)ccc1C(=O)N1CCN(Cc2ccc3c(c2)OCO3)CC1`?
L3MBTL1 block: 1.4%; JMJD2A Tudor: -13.9%; BAZ2B inh: -11.6%; HP1b chromo inh: 19.3%; G9a block: -20.7%

Results for O=C(NCc1ccccn1)c1ccc(Cl)c(S(=O)(=O)Nc2ccccc2C(=O)NCc2ccccn2)c1 ?
L3MBTL1 block: -6.0%; JMJD2A Tudor: -31.2%; BAZ2B inh: 7.8%; HP1b chromo inh: 36.8%; G9a block: 50.1µM*

Results for O=C(Nc1ccc2nc(-c3ccco3)c(-c3ccco3)nc2c1)N1CCCC1 ?
JMJD2A Tudor: 14.1µM*; HP1b chromo inh: 10µM*

Results for CCn1cc(C(=O)O)c(=O)c2cc(F)c(N3CCNCC3)nc21 ?
JMJD2A Tudor: -3.6%; HP1b chromo inh: 50.7%; G9a block: 3.2%[21.5 µM]

How did CN1CCc2c(sc3c2c(=O)n(-c2ccccc2)c2nnc(SCc4ccc(F)cc4)n32)C1 do in these assays?
JMJD2A Tudor: 15.1%; HP1b chromo inh: 16.4%[57 µM]

How did CCC(=O)N1CCc2cc(Br)cc(S(=O)(=O)CCC(=O)N3CCN(c4ccc(OC)cc4)CC3)c21 do in these assays?
JMJD2A Tudor: -23.5%; BAZ2B inh: -3.4%; HP1b chromo inh: 3.3%; G9a block: -44.0%[59 µM]

What do the screens show for `Clc1ccc(-c2nnc3sc(-c4ccccn4)nn23)cc1`?
L3MBTL1 block: 1.9%; BAZ2B inh: 11.8%; G9a block: -7.1%[2.33 µM]

What do the screens show for `O=C(CN1CCN(c2ccccc2O)CC1)NC(c1ccccc1)c1ccccc1`?
L3MBTL1 block: -3.6%; JMJD2A Tudor: inconclusive; BAZ2B inh: -37.9%; HP1b chromo inh: 2.1%; G9a block: 12.3%[59 µM]

How did CCOc1cc(C=O)cc(N=Nc2cccc([N+](=O)[O-])c2)c1O do in these assays?
L3MBTL1 block: -15.5%; JMJD2A Tudor: inconclusive; BAZ2B inh: 25.1µM*; HP1b chromo inh: inconclusive; G9a block: 44.7µM*

Results for CC1=NN(C(N)=S)C(=O)C1N=Nc1cccc([N+](=O)[O-])c1 (stereo unspecified) ?
JMJD2A Tudor: -17.8%; BAZ2B inh: 9.2%; HP1b chromo inh: 4.5%; G9a block: 17.8%

How did C=C1CCN(C(Cc2ccccc2)C(=O)NC2CCN(Cc3ccccc3)CC2)S(=O)(=O)c2ccccc21 (stereo unspecified) do in these assays?
JMJD2A Tudor: -17.2%; HP1b chromo inh: 15.0%

Results for O=C(c1cccnc1)N1CCN(Cc2cccc(F)c2)CC1 ?
JMJD2A Tudor: 1.58µM*; BAZ2B inh: 31.6µM*; HP1b chromo inh: 44.7µM*; G9a block: 3.16µM*

How did CN1CCC2(CC1)CCN(C(=O)c1cccc(F)c1)CC2 do in these assays?
G9a block: 2.3%[12.7 µM]

How did Cc1cc(Cl)ccc1OCC(=O)N1CCC(c2nc3ccccc3o2)CC1 do in these assays?
JMJD2A Tudor: 12.3%; BAZ2B inh: 4.3%; HP1b chromo inh: 56.4%; G9a block: -1.9%[59 µM]

How did N#C/C(=N\Nc1ccc(S(=O)(=O)N2CCOCC2)cc1)C(N)=S do in these assays?
L3MBTL1 block: -12.1%; JMJD2A Tudor: inconclusive; BAZ2B inh: inconclusive; HP1b chromo inh: inconclusive; G9a block: 0.562µM*

What do the screens show for `COc1cc(NC(=O)C2CCN(S(=O)(=O)c3c(C)noc3/C=C/c3ccccc3F)CC2)cc(OC)c1OC`?
JMJD2A Tudor: 2.6%; BAZ2B inh: 1.8%; HP1b chromo inh: 24.1%[57 µM]; G9a block: -4.8%[59 µM]

What do the screens show for `COC(=O)C1=C(NC(=O)c2cccs2)CCS1`?
L3MBTL1 block: -4.0%; BAZ2B inh: -3.0%; G9a block: 52.0%[12.7 µM]

Results for CCc1ccc2c(CN3CCN(S(=O)(=O)c4ccccc4F)CC3)cc(=O)oc2c1 ?
L3MBTL1 block: 0.8%; JMJD2A Tudor: -7.6%; HP1b chromo inh: 62.1%

How did CS(=O)(=O)N1N=C(c2ccco2)CC1c1ccc(Br)cc1 (stereo unspecified) do in these assays?
L3MBTL1 block: 0.4%; JMJD2A Tudor: -3.8%; BAZ2B inh: -11.0%; HP1b chromo inh: 45.8%; G9a block: 35.5µM*

Results for Cc1ccc(-c2nc3cnccn3c2Nc2ccc(C(C)C)cc2)o1 ?
JMJD2A Tudor: 44.7µM*; HP1b chromo inh: inconclusive

What do the screens show for `Cc1cc(C)nc(SCC(=O)N/N=C\c2sccc2C)n1`?
L3MBTL1 block: inconclusive; JMJD2A Tudor: -9.3%; BAZ2B inh: -0.3%; HP1b chromo inh: 25.1%; G9a block: 9.7%

Results for Cc1ccc(/C=C/C2=Cc3c(sc(NC(=O)CSc4n[nH]c(N)n4)c3C#N)C(C)(C)C2)o1 ?
L3MBTL1 block: inconclusive; BAZ2B inh: inconclusive; G9a block: 8.91µM*
